# From PubChem
# Hits are enriched below; roughly 9.6% of the tested compounds scored in any of these assays.
# USP30 block – human USP30 deubiquitinase inhibition | Q70CQ3 | purified USP30, Ub-rhodamine cleavage fluorescence | inhibition, % at 25 µM | hit rate 5.3% among 47,000
# Target sequence (Q70CQ3 whole entry, looked up): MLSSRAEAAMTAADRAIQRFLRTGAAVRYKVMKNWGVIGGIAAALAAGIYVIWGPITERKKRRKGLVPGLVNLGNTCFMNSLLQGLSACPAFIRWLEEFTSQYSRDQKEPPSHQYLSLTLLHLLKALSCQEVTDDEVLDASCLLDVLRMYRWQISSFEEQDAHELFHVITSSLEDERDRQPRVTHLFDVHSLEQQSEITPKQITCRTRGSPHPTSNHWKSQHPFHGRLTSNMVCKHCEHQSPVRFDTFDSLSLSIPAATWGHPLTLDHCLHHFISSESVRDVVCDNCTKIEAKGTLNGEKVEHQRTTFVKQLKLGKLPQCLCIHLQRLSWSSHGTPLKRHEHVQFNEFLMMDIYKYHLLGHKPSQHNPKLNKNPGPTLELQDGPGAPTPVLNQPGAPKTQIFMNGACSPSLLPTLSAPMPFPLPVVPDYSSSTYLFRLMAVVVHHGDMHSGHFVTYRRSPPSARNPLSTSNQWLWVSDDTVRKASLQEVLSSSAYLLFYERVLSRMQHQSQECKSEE
# USP17 inh – blocks human USP17 ubiquitin-rhodamine cleavage. hit rate 6.5% among 47,000. AID 1645855. inhibition, % at 50 µM. A8MUK1. purified USP17, Ub-rhodamine cleavage fluorescence, 3 h
# * marks the source's active call; other numbers are inactive results; i = inactive; · = not tested or not shown. Rule as the data show it: active = inhibition above about 30%; inactive = the rest.
SMILES,USP30 block,USP17 inh
CSCCC(NS(=O)(=O)c1ccc2c(c1)OCCO2)C(=O)Nc1ccccc1F (stereo not drawn),-23,8
COc1ccc(-c2cc(C(=O)Nc3n[nH]c4nc(C)ccc34)[nH]n2)c(OC)c1,4,32*
O=C(O)c1cc(-c2ccc(F)cc2)nc2ccnn12,·,8
COCCCn1c(C(=O)NCCC(C)C)cc2c(=O)n3ccccc3nc21,34*,32*
COc1cnc(CSc2ccccc2)cc1OCC(=O)Nc1ccc(F)cc1,43*,29
COc1ccc(C2C3=C(CC(c4ccco4)CC3=O)Nc3ccccc3N2C(=O)C(F)(F)F)cc1 (stereo not drawn),-9,0
O=C(CSc1nc2cc(S(=O)(=O)Nc3ccccc3Cl)ccc2o1)Nc1ccc(N2CCOCC2)cc1,53*,·
CCN1C(=O)[C@H]2CN(C(C)=O)C[C@H]2C12CCN(C(=O)c1cccnc1)CC2,0,-6
CC(C)Cc1nc2oc3c(N(C)CCO)ncnc3c2c2c1CCC2,91*,-2
CCOC(=O)c1cccc(N2Cc3cccc(OC)c3OCC2=O)c1,-48,-8
COc1ccccc1N1CCN(Cc2csc(-c3ccc4c(c3)OCO4)n2)CC1,1,17
CC(C(=O)Nc1cccc2ccccc12)(C(F)(F)F)C(F)(F)F,-17,6
Cc1cc(NC(=O)Cn2c(=O)n(CCc3ccccc3)c(=O)c3ccccc32)n[nH]1,6,25
CC(C)CNC(=O)N1CCc2nc(C(=O)N3CCOCC3)sc2CC1,16,3
CNc1nc(C)nc2c1oc1ccccc12,·,13
Cc1nc(-c2csc(S(=O)(=O)N3c4ccccc4CC3C)c2)no1 (stereo not drawn),-24,-12
COc1cccc(CNC(=O)CCc2ccc3nc(NC(=O)C(C)C)sc3c2)c1,0,-7
Cc1c(O)c(O)c2c(c1O)COC2,-108,39*
O=C(c1ccc(-c2noc(C3CCCC3)n2)cc1)N1CCCC1,-1,-6
Fc1cccc(-n2cc(-c3noc(-c4cccnc4)n3)nn2)c1,61*,54*
COc1ccccc1NC(=O)NC1CCN(c2ccccc2)C1=O (stereo not drawn),-7,12
O=C(Nc1ccccc1)c1nnn(-c2ccccc2)n1,8,-2
COc1ccc(C(=O)Nc2nc(-c3ccc4c(c3)NC(=O)CO4)c(C)s2)cc1OC,6,58*
CC#CC#CC#C/C=C/CO,-85,-17
O=C(NCc1cccc(C(F)(F)F)c1)C1Cc2c(ccc3ccccc23)O1 (stereo not drawn),20,14
SMILES,USP30 block,USP17 inh
COC(=O)c1cc2sccc2n1CC(=O)Nc1cccc(SC)c1,36*,28
COc1ccc(S(=O)(=O)NCCc2nnc3ccc(SCC(=O)NCc4ccccc4)nn23)cc1,5,0
Cc1cc2n(n1)CCCN2C(=O)CCC(=O)NCc1cccc(F)c1,-11,-5
CCC1=C(c2ccc(C)cc2)S(=O)(=O)NC1=NCC(=O)NC1CCCCCC1,-15,-8
Cc1ccc(S(=O)(=O)N2CCCC2)cc1-c1nnc(-c2ccccc2)o1,·,20
Cc1ccc(C2CC(=O)C3=C(C2)Nc2ccccc2N(C(=O)c2ccccc2)C3c2ccccc2)cc1 (stereo not drawn),43*,26
Cc1ccc(-c2nnc(NC(=O)c3c(F)cccc3F)s2)cc1,12,3
COc1ccc(NC(=O)CC2C(=O)N(c3ccc(Cl)cc3)C(=O)N2CCc2ccc(OC)c(OC)c2)cc1 (stereo not drawn),0,19
CCC(C)NC(=O)c1c(O)c2cccc3c2n(c1=O)CC3 (stereo not drawn),25,11
Cc1ccccc1-c1noc2ncnc(NCCCN3CCCC3=O)c12,8,-3
O=C(C1CCC1)N1CCCn2cnc(Cn3ccnc3)c2C1,0,-2
CCc1nc(Sc2ccc3ccccc3c2)c2oc3ccccc3c2n1,52*,51*
CCOc1ccc(NC(=O)CSCC(=O)Nc2cccc(C)c2)cc1,-5,0
COc1cc(OC)c(OC)cc1CNC(=O)c1cccc2cccnc12,-1,28
Cc1nnc(NCc2ccc(F)cc2)[nH]c1=O,-2,4
CS(=O)(=O)N1CCC(C(=O)NC2CC2)Oc2ccc(Cl)cc21 (stereo not drawn),-4,-3
COc1ccc(-c2noc(CCC(=O)Nc3nncs3)n2)cc1OC,-9,-3
Cc1ccc(NC(=O)c2c(C)sc3c(=O)n(C(C)C)cnc23)c(C)c1,-51,-9
O=C(NC1CC(=O)N(c2ccc3c(c2)OCCO3)C1)c1ccc2c(c1)OCO2 (stereo not drawn),15,8
CCc1noc(Cn2cnc3c4ccccc4n(CC(=O)NC4CCCCC4)c3c2=O)n1,69*,46*
Cc1cccc(NC(=O)Cn2cc(-c3nc(C4CC4)no3)ccc2=O)c1,-11,6
COc1ccccc1Nc1ncc(C(=O)NCCc2ccc(Cl)cc2)c2ccccc12,12,81*
COc1ccc(S(=O)(=O)N2CCC3(CC2)CC3c2nc(-c3cccnc3)no2)c(C)c1 (stereo not drawn),36*,19
O=C(Nc1ccc2n[nH]nc2c1)c1ccc(Cl)c(Cl)c1,53*,51*
COc1ccc2cc(C(=O)NCc3ccccn3)[nH]c2c1,-22,-5
SMILES,USP30 block,USP17 inh
CCN1CCN(C(=O)c2ccc3c(c2)NC(=O)C2CCCCN32)CC1 (stereo not drawn),-43,0
COCCNc1ncnc2c1oc1nc(CC(C)C)c3c(c12)CCC3,44*,-14
Cc1cc(C)c(NC(=O)CSc2nc3cn(C)nc3c(=O)n2CC2CC2)c(C)c1,70*,61*
O=C(Nc1ccccc1)/C(=C/c1ccco1)n1nnnc1-c1ccccc1,-69,-7
Cc1cccc(NC(=O)c2nc3c(=O)[nH]c4cc(C)ccc4n3n2)c1,-174,35*
Cn1cc(CN2CCC3(CCCN(C(=O)c4cnccn4)C3)C2)cn1 (stereo not drawn),2,-10
COCC(C)Nc1nc2cc(C)nn2c2ccccc12 (stereo not drawn),·,-1
CCc1noc(-c2ccc(OCC(=O)Nc3ccccc3C(C)C)cc2)n1,25,41*
Cc1nn(-c2ccccc2)c2c1c(C)c(CCC(=O)Nc1ccccc1F)c(=O)n2C,5,7
O=C(Nc1cccc(-c2nc3cnccc3o2)c1)c1cccc(F)c1,·,76*
Fc1ccc(-c2nc3c4cnn(-c5ccccc5)c4ncn3n2)cc1,17,11
O=C(Nc1cccc(-c2nc(-c3cccc(C(=O)N4CCOCC4)c3)no2)c1)c1ccco1,-45,0
CN(C)c1cc(C(=O)NC2CCCCC2)nc2ccnn12,-18,0
O=c1c2cccnc2n(Cc2ccccc2F)c(=O)n1CCc1ccccc1,-2,-1
COCCCNC(=O)c1ccc(Cn2c(=O)c3ccccc3n(CC(=O)NC3CCCCC3)c2=O)cc1,46*,62*
O=C(O)CCCCCN1C(=O)CC(c2ccc(Cl)cc2)CC1=O,-73,76*
